# Compound activity as filed in PubChem BioAssay.
# The entries come from a sample that favours hits as a whole.
# SARS PLP yeast: inhibitors of SARS-CoV papain-like protease in yeast | S. cerevisiae expressing SARS-CoV PLpro, growth rescue | Potency, µM (titrated, usually from 32.9 µM), inactives show at the highest dose activity, positive = growth rescue, actives largely listed as activators | 0.19% of 330,000 active | AID 485353; calls by dose curve; further: potency means the concentration at half of the fitted maximal effect; 0% is about no effect; nearly all actives have a fitted effect of over 55% in size
# Shiga inhibitor: Shiga toxin inhibition; Vero cells, Shiga toxin protein synthesis inhibition reporter; inhibition, % at 38.7 µM; 9.2% of 290,000 active; AID 2315; in the data active means inhibition mostly above about 28%, no sharp cut-off; inactive means mostly below about 43%; further: 0% is about no effect
# AmpC no deterg: blocks E. coli AmpC beta-lactamase in detergent-free assay; Potency, µM (highest dose often 57.1 µM), without a hit: at the highest dose activity change, negative = inhibition, actives largely listed as inhibitors; AmpC nitrocefin hydrolysis, absorbance 480 nm, 0.0001% Triton; AID 485341; P00811; 0.52% of 330,000 active;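 further: potency means the concentration at half of the fitted maximal effect; plate controls were no compound for no effect and no enzyme for full effect; nearly all actives have a fitted effect of over 20% in size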
# Target sequence (P00811 whole entry, looked up): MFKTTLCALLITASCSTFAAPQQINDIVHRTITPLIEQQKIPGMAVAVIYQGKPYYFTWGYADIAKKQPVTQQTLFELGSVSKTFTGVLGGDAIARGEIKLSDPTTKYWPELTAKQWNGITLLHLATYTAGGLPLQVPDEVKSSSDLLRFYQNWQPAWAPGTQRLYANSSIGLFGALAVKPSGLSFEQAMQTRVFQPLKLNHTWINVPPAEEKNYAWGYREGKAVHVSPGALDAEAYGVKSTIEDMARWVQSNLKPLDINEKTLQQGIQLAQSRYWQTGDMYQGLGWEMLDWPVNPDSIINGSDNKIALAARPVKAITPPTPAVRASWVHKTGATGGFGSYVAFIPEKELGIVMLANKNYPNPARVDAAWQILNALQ
#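 AmpC (5.3 nM in the dispensed reagent) in 20 mM phosphate pH 7.0 with 0.01% (detergent screen) or 0.0001% Triton X-100 was preincubated with compounds for 15 min at room temperature. Nitrocefin was then added from an 800 uM solution, and hydrolysis was followed at 480 nm.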
# AMA1-RON2 inh: AMA1-RON2 (P. falciparum) interaction inhibition; 0.2% of 360,000 active; AID 720542; AlphaScreen AMA1-biotinylated RON2 peptide binding; Potency, µM (series often up to 58.2 µM), for the others: at the highest dose activity change, negative = inhibition, actives largely listed as inhibitors;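 further: potency means the concentration at half of the fitted maximal effect; 0% = vehicle wells and -100% = peptide control; nearly all actives have a fitted effect of over 45% in size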
#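 AMA1 (3D7) with his tag at 25 nM final met compounds first, then biotinylated RON2 peptide at 25 nM; detection used donor plus acceptor beads, 10 µg/mL apiece, read by AlphaScreen after 30 min at room temperature.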
# CHX counter: counter-screen hit for Shiga toxin inhibitors, cycloheximide; cell reporter, cycloheximide protein synthesis inhibition counterscreen; max response, %; AID 2314; 12% of 300,000 active; in the data active means max response mostly above about 13%, no sharp cut-off; inactive means mostly below about 14%; further: read at 38.3 µM for the half of the compounds with a filed dose; 0% is about no effect
# AmpC inh detg: inhibitors of E. coli AmpC beta-lactamase with detergent; AmpC hydrolysis of nitrocefin, absorbance 480 nm, 0.01% Triton; Potency, µM (titrated, usually from 114 µM), without a hit: top-dose activity change, negative = inhibition, hits mostly inhibitors; 0.041% of 370,000 active; AID 485294;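 further: potency means the concentration at half of the fitted maximal effect; 0% = no-compound wells and -100% = no-enzyme wells; nearly all actives have a fitted effect of over 25% in size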
#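 AmpC (5.3 nM in the dispensed reagent) in 20 mM phosphate pH 7.0 with 0.01% (detergent screen) or 0.0001% Triton X-100 was preincubated with compounds for 15 min at room temperature. Nitrocefin was then added from an 800 uM solution, and hydrolysis was followed at 480 nm.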
# Active calls of the source: *; ? = inconclusive; · = no result shown; [ ] = dose if it differs, or a comment. Unless noted, the call rests on the fitted dose curve; in most records, active means well fitted curve in the direction sought with a large enough effect; inconclusive means small, poorly fitted or top-dose-only effect, or another doubt; inactive means no such curve, though single readings can be large; an effect the other way counts as inactive or inconclusive.
SMILES,SARS PLP yeast,Shiga inhibitor,AmpC no deterg,AMA1-RON2 inh,CHX counter,AmpC inh detg
COc1ccccc1NC(=O)Nc1nc(C(N)C(C)C)cs1 (configuration not stated),·,·,·,76%,·,·
COc1ccccc1-c1c(C)nn2c(N)c(-c3ccccc3)cnc12,-6%,67*,-14%,59%,39*,1%
CCc1cc(C(=O)OC)c(NC(=O)C2CC(=O)NN2Cc2ccccc2)s1 (configuration not stated),-4%,-14,63%,3%,-5,4%
O=C(O)c1ccc(N/N=C/c2ccc3c(c2)OCO3)cc1,-4%,-41,-23%,1%,-11,-4%
CCN(CC)CCNC(=O)c1ccc(NC(=O)c2ccc(S(=O)(=O)N3CCCC3)cc2)cc1,·,·,·,-2%,·,·
Cc1cc(O)c(NC(=O)c2cccc([N+](=O)[O-])c2)cc1C,0%,47*,-12%,-14%,22*,-3%
S=c1[nH]nc(-c2cccs2)n1/N=C/c1cn(-c2ccccc2)nc1-c1ccccc1,2%,1,4µM*,58%,10,-6%
O=C(Cc1ccc(Nc2nc3ccc(Br)cc3[nH]2)cc1)NCCc1cccs1,-2%,19,2%,5%,15*,4%
Nc1ccc2oc(-c3cccs3)nc2c1,-5%,86*,-14%,-11%,46*,?
CCOC(=O)c1[nH]c2c(c1-c1ccccc1)C(=O)CC(c1ccc(OC)c(OC)c1)C2 (configuration not stated),1%,-11,73%,-10%,15*,?
COc1cc(OC)cc(C(=O)NC2=NCCS2)c1,-8%,29,-23%,47%,25,-13%
COc1ccc(-c2ccc(C(=O)NCc3ccc(N4CCN(C)CC4)cc3)c3occc23)c(C)c1,·,·,·,16µM*,·,·
N/C(=N\OC(=O)COc1ccc(Cl)cc1Cl)c1cccnc1,5%,78*,-21%,2%,54*,-6%
O=c1c2ccccc2nc(-c2ccc(Br)cc2)n1Cc1ccccc1,-21%,8,-26%,-5%,0,?
COc1ccc(S(=O)(=O)N2CCOCC2)cc1NC(=O)CC1CCCC1,-5%,·,6%,5%,·,4%
Cc1ccc(C(=O)Nc2ccc(NC(=O)c3cccs3)cc2)cc1[N+](=O)[O-],0%,23,-27%,-3%,8,0%
CC1Cc2nc(SCC(=O)c3ccccc3)n(Cc3ccccc3)c(=O)c2S1 (configuration not stated),-9%,41*,-49%,-18%,14*,?
COCCNCc1ccc(Cl)cc1Cl,1%,-4,-18%,12%,0,-1%
O=C(NCCc1c[nH]c2ccccc12)C(=O)NCC1OCCCN1S(=O)(=O)c1ccccc1 (configuration not stated),-2%,4,?,-4%,-1,-6%
CCc1nnc(NS(=O)(=O)c2ccc(N/C=C/C(=O)c3ccc(OC)cc3)cc2)s1,1%,86*,-19%,-12%,51*,-5%
O=C(Nc1ccc2c(c1)OCO2)c1ccc2c(c1)OCO2,-17%,67*,-16%,-6%,40*,-7%
Cc1noc(C)c1COC(=O)CCc1nc2ccccc2s1,-4%,19,-1%,0%,10,-13%
c1ccc(-c2c3ccccc3nc3[nH]c4ccccc4c23)cc1,-16%,-15,-25%,0%,-2,-12%
Cc1cc(C)nc(N(C#N)CC(=O)c2ccccc2)n1,-1%,48*,-11%,0%,37*,8%
CC1C(c2ccccc2)OCCN1C (configuration not stated),·,·,·,-9%,·,·
SMILES,SARS PLP yeast,Shiga inhibitor,AmpC no deterg,AMA1-RON2 inh,CHX counter,AmpC inh detg
O=C(CSCc1ccc([N+](=O)[O-])cc1)N/N=C/c1ccncc1,-5%,-14,-9%,17%,-7,-9%
COc1ccc2c(c1)c(N1CCCC1=O)c(C(=O)Nc1ccc(Cl)cc1C)n2C,·,·,·,·,·,18%
COc1ccc(NC(=O)c2cccc([N+](=O)[O-])c2)cc1,1%,76*,-32%,1%,59*,11%
COCCN1Cc2c(sc(C)c2C)N(C(=O)c2ccccc2)C1,3%,72*,-30%,11%,26*,?
COc1ccc(OC)c(NC(=O)c2ccccc2N(C)S(=O)(=O)c2ccc(C)cc2)c1,3%,-7,6%,-6%,-3,?
Cc1cc(C(=O)Nc2ccc(Cl)cc2)on1,-1%,58*,-19%,1%,23*,5%
CC(C)c1cc(C(=O)N/N=C/c2cccnc2)n[nH]1,-3%,27,-21%,36%,17*,-5%
CC(C)CC(=O)Nc1ccc(-c2nc3ccccc3c(=O)o2)cc1,21%,-4,3%,10%,-3,-10%
O=c1n2c(c(O)n1C1CCCCC1)C(c1ccccc1)=Nc1ccccc1C2,·,·,·,-10%,·,·
CN(C)S(=O)(=O)N1CCCC(C(=O)c2ccc(-c3ccccc3)c(F)c2)C1 (configuration not stated),-2%,35*,79%,0%,15*,1%
Cc1ccc(C)c2nc3sc(C(=O)N4CCOCC4)c(N)c3cc12,0%,58*,1%,1%,27*,-10%
Cc1cc(OCC(=O)N(C)C2CCCCC2)cc(C)c1Cl,-3%,91*,48%,-6%,42*,8%
CC(NS(=O)(=O)c1cccc(Cl)c1)C(=O)Nc1ccc(-c2nc3ccccc3s2)cc1 (configuration not stated),-1%,44,-39%,8%,38*,-14%
CN(CC(=O)Nc1ccc(Cl)c(C(F)(F)F)c1)C(=O)C1CC(=O)N(Cc2ccco2)C1 (configuration not stated),-9%,·,146%,2%,·,6%
COc1ccc(-c2cc(C(F)(F)F)c(C#N)c(SCC(=O)O)n2)cc1,1%,-16,-7%,23%,-4,5%
CCc1cc2c(=O)n(CC(=O)NC3CCCCC3)cnc2s1,6%,-18,-1%,-20%,7,3%
CC(=O)c1cccc(OCC(=O)c2cc(C)n(-c3cc(C)on3)c2C)c1,-19%,17,13%,-30%,5,-3%
COc1ccc(CNc2nc(Cl)c(C#N)s2)cc1,10%,45*,-20%,-13%,41*,2%
Cc1cc(C)c(-c2cc(C)nc3ncnn23)c(C)c1,0%,17,-19%,21%,3,-14%
O=C(O)c1ccccc1Nc1ccccc1C(=O)O,3%,-8,-6%,-5%,2,-9%
CCOC(=O)Cc1csc(NC(=O)/C=C/c2ccccc2Cl)n1,-2%,71*,-27%,14%,38*,7%
Oc1cc(NCc2ccccc2)cc2cccnc12,3%,·,-52%,·,·,?
